# Inconclusive results are not listed. Values without a mark were called inactive. The source made the active and inactive calls. The call rests on the fitted dose curve; in most records, active means well fitted inhibition curve with a large enough effect; inconclusive means small, poorly fitted or top-dose-only effect; inactive means no such curve, though single readings can be large or run the other way. Numbered stars: 1 amine (or outer) side, 2 acyl side, 3 side chain; on linkers, the order of the positions; unused ones are H or OH. Square brackets hold non-standard residues; d marks the D form. Peptide text beside a SMILES is read from it. X1 = O=C([C@@H](CC(O)CCl)O[*:1])[*:2]; aIle = CC[C@@H](C)[C@H](N)C(=O)O; NMeV = CN[C@H](C(=O)O)C(C)C; NMeA = CN[C@@H](C)C(=O)O; βAla = NCCC(=O)O
# System: zebrafish Abcb4 (ABCB1 homolog)
# Test: qHTS for characterization and localization of zebrafish homologs of the human ABCB1 multidrug transporter: ABCB4 transfected cells
# Settings: CellTiter-Glo viability luminescence, 72 h; series mostly up to 15.2 µM; activity change, negative = inhibition: at the top concentration
# Text: The zebrafish has emerged as a potential model to study the blood-brain barrier (BBB) given its similarities with mammalian systems. However, little information has been available with regard to homologous ATP-binding cassette transporters expressed at the zebrafish BBB. Two transporters that are highly expressed at the human BBB are P-glycoprotein (P-gp, encoded by the ABCB1 gene) and ABCG2 (encoded by the ABCG2 gene). In this study, we focus on characterization of P-gp homologs in the zebrafish, which has two genes that are homologous to human ABCB1 - abcb4 and abcb5. We generated stably-transfected cell lines to determine their substrate specificities. […] Zebrafish abcb4 also colocalized with claudin 5 expression in brain endothelial cells.
# A high-throughput screen was performed as previously described on empty vector transfected cells, P-gp-overexpressing MDR-19 cells and cells transfected with full-length zebrafish abcb4 (ZF Abcb4) or abcb5 (ZF Abcb5). Briefly, cells were plated into 1536-well plates at a density of 500 cells/well in 5 uL media. P-gp substrate compounds (approximately 90) selected from our previous study were then added at varying concentrations using a 1536-head pin tool (Kalypsis, San Diego, CA) and plates were incubated at 37C in 5% CO2 for 72 h. CellTiter-Glo reagent (Promega) was dispensed into the wells, incubated for 5 min and luminescence was read on a ViewLux instrument (Perkin-Elmer).
# Cytotoxic compounds were defined as those that yielded a curve class of -1.1, -1.2, -2.1, -2.2, -2.3, or -2.4, a maximum response of >50% and an AC50 of < 10 uM. All compounds from screening analysis were tested in Vector (empty vector control), MDR-19 (P-gp overexpressing), zebrafish abcb4 (ZF Abcb4) and abcb5 (ZF Abcb5) expression cell lines.
# 1. Tobie D Lee, Olivia W Lee, Kyle R Brimacombe, Lu Chen, Rajarshi Guha, Sabrina Lusvarghi, Bethilehem G Tebase, Carleen Klumpp-Thomas, Robert W Robey, Suresh V Ambudkar, Min Shen, Michael M Gottesman, Matthew D Hall. A High-Throughput Screen of a Library of Therapeutics Identifies Cytotoxic Substrates of P-glycoprotein. […]
Structure (SMILES),Potency,"activity change, negative = inhibition [%]"
C[C@@H]1[C@@H](CC(C[C@H]2O[C@@H]3O[C@]4(C)CC[C@@H]5[C@H](C)CC[C@@H]([C@H]2C)[C@@]35OO4)C[S+](=O)([O-])c2ccc(COC(=O)N(C)C)cc2)O[C@@H]2O[C@]3(C)CC[C@H]4[C@H](C)CC[C@@H]1[C@@]24OO3 (stereo partly drawn),2.35 µM (active),
C=CCON=C(C[C@H]1O[C@@H]2O[C@]3(C)CC[C@@H]4[C@H](C)CC[C@@H]([C@H]1C)[C@@]24OO3)[C@H]1O[C@@H]2O[C@]3(C)CC[C@H]4[C@H](C)CC[C@@H]([C@@H]1C)[C@@]24OO3,1.87 µM (active),
CC[C@@H](C)[C@@H]1NC(=O)[C@@H]2CCCN2C(=O)[C@@H](CC(O)CCl)OC(=O)CCNC(=O)[C@H](C)N(C)C(=O)[C@H](C(C)C)N(C)C1=O (stereo partly drawn) (cyclo([NMeA][βAla][X1]P[aIle][NMeV])),,-14.4
